# A selection: hits, their analogues and other compounds. The true share with any hit is near 7.3%.
# ELG1 genotox: qHTS screen for small molecules that induce genotoxicity in human embryonic kidney (HEK293T) cells expressing luciferase-tagged ELG1; HEK293T ELG1-luciferase reporter, luminescence, 16 h; Potency, µM (highest dose often 46 µM), inactives show top-dose activity change, positive = activation, most hits filed as activators; actives 1.3% (n = 330,000); AID 504466, 2011; note: % of control where 0% means no effect; nearly all actives have a fitted effect of over 60% in size
#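 Screening used a luciferase reporter fused to human ELG1 in HEK293T cells. Luminescence was read on a CCD plate imager after 16 hr exposure and 30 min ONE-Glo incubation.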
# FLuc counter: qHTS profiling assay for firefly luciferase inhibitor/activator using purifed enzyme and Km concentrations of substrates (counterscreen for miR-21 project); Luciferin 4-monooxygenase (Photinus pyralis), P08659; purified FLuc, Km substrates, luminescence inhibition; Potency, µM (series often up to 57.5 µM), inactives show top-dose activity change, negative = inhibition, usual class: inhibitors; actives 6.9% (n = 360,000);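 note: plate controls were vehicle for no effect and reference inhibitor for full effect; nearly all actives have a fitted effect of over 55% in size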
# Target sequence (P08659 whole entry, looked up): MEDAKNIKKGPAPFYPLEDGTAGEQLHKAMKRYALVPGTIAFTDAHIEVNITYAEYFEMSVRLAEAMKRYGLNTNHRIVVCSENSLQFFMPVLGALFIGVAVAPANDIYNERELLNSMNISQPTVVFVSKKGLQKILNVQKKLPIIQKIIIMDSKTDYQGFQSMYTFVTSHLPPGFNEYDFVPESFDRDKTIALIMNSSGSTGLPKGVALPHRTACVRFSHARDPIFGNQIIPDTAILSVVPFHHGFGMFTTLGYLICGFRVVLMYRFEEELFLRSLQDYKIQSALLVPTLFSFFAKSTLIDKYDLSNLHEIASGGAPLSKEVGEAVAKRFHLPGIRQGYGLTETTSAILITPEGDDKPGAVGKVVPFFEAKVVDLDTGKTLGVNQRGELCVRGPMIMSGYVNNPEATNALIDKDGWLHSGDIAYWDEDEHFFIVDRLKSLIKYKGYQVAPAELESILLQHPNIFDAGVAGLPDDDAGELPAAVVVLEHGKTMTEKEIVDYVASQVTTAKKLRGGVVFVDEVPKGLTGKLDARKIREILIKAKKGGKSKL
#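 Biochemical qHTS of compounds, final roughly 60 µM downward over six points, against 10 nM purified firefly luciferase using Km concentrations of substrates (10 uM D-luciferin, 10 uM ATP) in Tris acetate pH 7.5 buffer; luminescence output.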
# SMN2 splice enh: qHTS Assay for Enhancers of SMN2 Splice Variant Expression; HEK293 SMN2-luciferase splicing reporter, luminescence, 30-36 h; Potency, µM (highest dose often 46.1 µM), for inactives: at the highest dose activity change, positive = activation, hits mostly activators; AID 1458, 2008; actives 2.8% (n = 210,000); note: % of control where 0% means no effect; nearly all actives have a fitted effect of over 55% in size
#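 HEK293 cells carry an SMN2 minigene-luciferase reporter in which exon 7 inclusion puts luciferase in frame. Cells were seeded at 2000 cells/well, attached for 10-12 hours, then exposed to compounds for 30-36 hours at 37C before ONE-Glo luminescence.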
# NPC1 promoter act: qHTS Assay for NPC1 Promoter Activators. AID 485313, 2010. actives 2.4% (n = 320,000). Huh7 NPC1 promoter luciferase reporter, 24 h. Potency, µM (titrated, usually from 9.22 µM), for the others: at the top dose activation, actives largely listed as activators; note: % of control where 0% means no effect; nearly all actives have a fitted effect of over 60% in size
#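 Quantitative HTS used a cell-based reporter: Huh7 cells stably bearing the NPC1 promoter upstream of luciferase were treated with compounds for 24 h, and promoter activation was read as luminescence.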
# KinaseGlo FLuc: Counterscreen for Luciferase (Kinase-Glo TM) Inhibition | Potency, µM (titrated, usually from 38.3 µM), inactives show at the top dose activity change, negative = inhibition, usual class: inhibitors | actives 0.28% (n = 200,000) | Kinase-Glo luciferase, ATP luminescence, 8 min | AID 1379, 2008 | Luciferin 4-monooxygenase (Photuris pensylvanica), Q27757; note: % is set by controls: 0 for no effect and ±100 for the full control effect; nearly all actives have a fitted effect of over 60% in size
#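 Luminescence was the read-out, taken after 8-minute incubation at ambient temperature. Luciferase turned over luciferin with 10 uM ATP in imidazole pH 7.2 buffer containing KCl, MgCl2, Tween 20 and BSA.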
# Rab9 promoter act: qHTS Assay for Rab9 Promoter Activators; AID 485297, 2010; Huh7 Rab9 promoter-luciferase reporter, luminescence, 24 h; actives 2.8% (n = 320,000); Potency, µM (series often up to 9.22 µM), inactives show at the top dose activation, negative = inhibition, usual class: activators; note: % of control where 0% means no effect; nearly all actives have a fitted effect of over 60% in size
#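 Promoter activation is measured as luciferase luminescence in Huh7 cells stably transfected with a Rab9 promoter–luciferase construct, following 24 h compound exposure at 37 °C and 10 min reagent incubation at ambient temperature.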
# Starred values were filed as active, the others as inactive; ? = inconclusive; · = not tested or not shown; [ ] = remark or other dose. Calls come from the whole dose curve; as a rule, active = well fitted curve in the direction sought with a large enough effect; inconclusive = small, poorly fitted or top-dose-only effect, or another doubt; inactive = no such curve, though single readings can be large; an effect the other way counts as inactive or inconclusive. Potency is the fitted concentration of half-maximal effect.
SMILES,ELG1 genotox,FLuc counter,SMN2 splice enh,NPC1 promoter act,KinaseGlo FLuc,Rab9 promoter act
Cc1nc(-c2ccc(C(=O)Nc3cccc(Br)c3)cc2)cs1,?,1.07µM*,10µM*,?,?,?
Cc1cc(NC(=O)CSc2ncnc3c2cnn3-c2ccccc2)no1,-10.6%,-3.8%,-15.9%,-5.5%,-1.3%,-3.2%
COc1ccc(Cn2c(C(=O)O)c(CNC3CCC(C)CC3)c3ccc(C)cc32)cc1 (centres undefined),·,-5.6%,·,·,·,·
Cc1ccccc1C(=O)O/N=C1\CCS(=O)(=O)c2sccc21,11.6µM*,0.601µM*,15.9%,?,0.6%,?
O=C(NCC(c1cccs1)S(=O)(=O)c1cccs1)c1ccccc1 (centres undefined),·,3.9%,·,·,·,·
COc1cc(CN(C(=O)c2ccc(Cl)cc2)C2CCS(=O)(=O)C2)cc(OC)c1OC (centres undefined),·,1.5%,-8.5%,·,·,·
O=C(CSc1nnc(Nc2ccccc2F)s1)Nc1cccc(S(=O)(=O)N2CCCCC2)c1,1.9%,13.5µM*,5.6%,0.7%,-4.7%,4.4%
O=C(CSc1nc2ccccc2o1)Nc1ccccc1,20.6µM*,?,23.2%,2.7%,0.6%,-1.2%
CCCSC1=C(C#N)C2(CCCCC2)C(C#N)=C(N)N1,-0.8%,21.3µM*,·,-0.5%,0.4%,-7.3%
CCOC(=O)c1c(C)c(C(=O)NCc2cccnc2)c(C)n1C,-4.6%,0.5%,-11.0%,0.7%,-2.7%,3.5%
NC(=O)C1CCN(c2nc(-c3ccccc3F)cs2)CC1,?,?,·,0.794µM*,·,0.316µM*
Cc1cc(C(=O)COc2ccccc2C(N)=O)c(C)n1C1CC1,5.0%,15.1µM*,-8.0%,32.5%,-0.2%,?
Cc1ccc([C@@H](O)c2cnc(C)n2Cc2ccccc2)cc1,·,·,0.2%[9.22 µM],·,-5.1%[7.66 µM],·
Cc1cc2n(n1)CCC(=O)N2Cc1ccc(C(=O)Nc2ccc(F)cc2F)cc1,·,1.5%,·,·,·,·
COc1cc2ccccc2cc1C(=O)Nc1ccc2oc(=O)ccc2c1,6.3%,-3.7%,·,-1.1%,·,0.0%
O=C(Cc1ccc(Cl)cc1)NC1CC(=O)N(c2ccc3c(c2)OCCO3)C1 (centres undefined),·,-1.4%,·,·,·,·
CN(C)c1ccc(-c2ccncc2)cc1,?,?,?,15.0%,14.1%,20.2%
CCOC(=O)CNC(=O)CSc1nc(-c2ccccc2)ns1,1.9%,?,2.9%,1.0%,0.8%,3.3%
COc1c(C)cccc1C(=O)Nc1ccc(Cl)c(-c2nc3cc(C)ccc3o2)c1,·,?,-20.8%,·,·,·
COc1ccc2nc(N(Cc3cccnc3)C(=O)c3ccc(Cl)cc3)sc2c1,·,-12.1%,·,·,·,·
COc1ccc(N=CC2=C(O)CC(C)(C)CC2=O)cc1,?,19µM*,-11.6%,-2.2%,-6.9%,10.6%
COc1ccc(NC(=O)CSc2ncccc2C(=O)OC(C)C)cc1OC,-5.4%,?,-37.7%,-1.9%,-4.5%,-20.3%
Cc1csc(NC(=O)c2ccc3c(c2)OCO3)n1,?,3.38µM*,·,?,·,17.8%
Cc1ccc(Cl)cc1NC(=O)N1CCC(CN2CCCCCC2)CC1,·,0.0%,·,·,·,·
Cc1ccc(N/N=C2\CCS(=O)(=O)c3sccc32)cc1,10.5%,16.9µM*,-2.4%,5.3%,-1.2%,-1.3%
SMILES,ELG1 genotox,FLuc counter,SMN2 splice enh,NPC1 promoter act,KinaseGlo FLuc,Rab9 promoter act
CCOC(=O)N1CCc2c(sc(NCc3cccc(F)c3)c2C(=O)Nc2ccc(OC)cc2OC)C1,·,15.1µM*,·,·,·,·
CCN(CC)S(=O)(=O)c1cccc(-c2nnc(SCCCC(=O)c3ccccc3)o2)c1,-6.5%,?,-33.5%,-0.1%,0.1%,1.8%
Cc1cccc(N2C(=O)C(CC(=O)Nc3cccc(F)c3)N(Cc3cccs3)C2=O)c1 (centres undefined),·,-2.9%,·,·,·,·
COc1ccc(-c2cc(C(=O)OCC(=O)Nc3ccc4c(c3)OCO4)c3ccccc3n2)cc1,0.3%,?,12.6µM*,21.8%,0.2%,21.1%
Cc1ccccc1Cn1c(-c2ccc(=O)[nH]c2)nc2ccccc21,8.7%,4.9%,·,-1.8%,·,1.8%[1.84 µM]
O=C(CN1C(=O)COc2ccc(S(=O)(=O)N3CCOCC3)cc21)N1CCN(c2ccc(F)cc2)CC1,·,-1.5%,3.5%,·,·,·
CC1CCCN(C(=O)COC(=O)CNC(=O)c2sc3ccccc3c2Cl)C1 (centres undefined),-0.5%,23.9µM*,·,-4.1%,·,-4.1%
Cn1c(SCc2ccccc2)nnc1-c1ccc2c(c1)OCO2,18.4µM*,?,22.4µM*,?,-1.3%,?
C/C(=N\NC(=O)c1ccc(NS(=O)(=O)c2cccs2)cc1)c1ccc(C(C)(C)C)cc1,0.1%,12µM*,?,-0.4%,-0.7%,-7.1%
CC1=C(c2ccc(C)cc2)S(=O)(=O)N(Cc2ccc(C(=O)Nc3ccc(C)c(F)c3)cc2)C1=O,·,-6.0%,·,·,·,·
Nc1ccc(-c2c3ccccc3nc3ccccc23)cc1,-2.2%,-0.7%,·,1.0%,·,1.2%
Cc1c(C)n(CCc2ccccc2)c2ncnc(NCCO)c12,?,16.9µM*,·,3.55µM*,·,1.78µM*
Cc1ccc(S(=O)(=O)N(CC(=O)O)c2ccc(Cl)cc2)cc1,·,·,·,·,1.6%,·
COc1ccc(C(=O)OC2=C(C(=O)c3ccccc3)N(C)S(=O)(=O)c3ccccc32)cc1OC,·,-6.1%,-4.9%,·,·,·
COc1ccc(-c2cc(=O)c3c(O)cc(O)c(-c4cc(-c5cc(=O)c6c(O)cc(O)cc6o5)ccc4OC)c3o2)cc1,·,·,26.3%,·,-4.3%,·
CC(C)(C)C(=O)NC1=NN(c2c(Cl)cc(Cl)cc2Cl)C(=O)C1,-2.9%,2.8%,·,-10.9%,-4.4%,-2.7%
O=C(NCC1CCCO1)C(c1ccncc1)N(Cc1cccs1)C(=O)CN1C(=O)c2ccccc2S1(=O)=O (centres undefined),9.6%,13.5µM*,·,-2.9%,-4.0%,-4.3%
CC(C)[C@]1(Cl)CC[C@@H]2[C@]3(C)CCC[C@@](C)(C(=O)O)[C@H]3C[C@H](Cl)[C@@]2(Cl)[C@H]1Cl,·,·,-6.4%[9.22 µM],·,-5.6%[7.66 µM],·
CCOC(=O)c1ccc2c(c1)sc1nc(-c3ccc(OCC)cc3)cn12,·,?,7.3%,·,·,·
CSc1nnc(N2C(=O)C(O)=C(C(=O)c3ccco3)C2c2ccccc2)s1 (centres undefined),-5.9%,-2.9%,·,-2.3%,·,3.9%
CC1CCN(S(=O)(=O)c2ccc3c(c2)N(CC(=O)Nc2ccc(F)c(Cl)c2)C(=O)CO3)CC1,·,-1.6%,·,·,·,·
O=C(CCN1C(=O)C2C3CCC(C3)C2C1=O)OCC(=O)c1ccccc1 (centres undefined),0.2%,13.5µM*,·,-0.8%,·,-1.8%
COc1cc(/C=C(\C#N)c2nnc(N3CCOCC3)n2-c2ccccc2)ccc1O,?,3.7%,·,-0.4%,·,-1.7%
Cc1ccccc1COc1ccc(-c2nnn(CC(=O)O)n2)cc1,2.7%,16.9µM*,·,-9.9%,·,-0.9%
N/C(=N\OC(=O)c1ccc2c(c1)OCO2)c1ccncc1,?,1.51µM*,·,3.16µM*,·,2.51µM*

# Bioassay records from PubChem BioAssay.
